Assay outcomes as filed in PubChem BioAssay.
Sampled rows, rich in hits. Any-hit rate of the full collection: about 2.4%.
D2 PAM-1: HTS Assay for Positive Allosteric Modulators of the Human D2 Dopamine Receptor: Primary Screen for Potentiators; D(2) dopamine receptor (Homo sapiens), P14416; HEK293 T-REx D2, calcium flux, EC20 dopamine potentiation; potentiation, % at 10 µM; 340,000 tested, 0.34% active; AID 485347, 2010;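 active means potentiation over 3 SD above the plate norm, cut at about 30% in these data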
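Calcium flux readout, no-wash dye, 1 read/s. Inducible HEK293 Trex D2 line, overnight 30 C. Compound alone 180 s (agonist flags), then EC20 dopamine, another 180 s to score potentiation.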
D2 ag-1: Beta-Arrestin HTS for Positive Allosteric Modulators of the Human D2 Dopamine Receptor: Agonists; DiscoveRx PathHunter D2 beta-arrestin, luminescence, 90 min; 100% = 57 uM dopamine signal; activation, % (concentration not given with the values); 360,000 tested, 0.084% active; in the data active means activation above about 40%; inconclusive means between about 15% and that limit
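DiscoveRx PathHunter D2 beta-arrestin cells (2,100/well) attached overnight, then compound-stimulated 90 min at 37 C in HBSS/10 mM HEPES/0.1% Tween-20 buffer; beta-galactosidase complementation read by luminescence after 1 h at ambient temperature. Dopamine 57 uM final (EC100) as control.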
D2 PAM-2: Beta-Arrestin HTS for Positive Allosteric Modulators of the Human D2 Dopamine Receptor: Potentiators. AID 624464, 2012. 360,000 tested, 0.23% active. D(2) dopamine receptor (Homo sapiens), P14416. DiscoveRx D2 beta-arrestin cells, luminescence, 90 min; 100% = 57 uM dopamine signal. potentiation, % (concentration not given with the values); in the data active means potentiation above about 50%; inconclusive means mostly about 30% to 49%
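PathHunter D2 cells, attached overnight at 37 deg C, received compound in DMSO plus dopamine at EC20 (50 nM final) for 90 min at 37 deg C. Beta-arrestin recruitment was read as luminescence after 1 h with detection reagent at ambient temperature.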
D2 antag: HTS Assay for Allosteric Antagonists of the Human D2 Dopamine Receptor: Primary Screen for Antagonists. HEK293 TREx D2 cells, calcium flux, dopamine EC80. AID 485344, 2010. inhibition, % at 10 µM. 340,000 tested, 2% active. D(2) dopamine receptor (Homo sapiens), P14416; in the data active means inhibition above about 30%; inactive means below that, where a call was filed
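Measurement of antagonist activity uses fluorescent calcium dye in inducible HEK293 T-REx D2 cells: 10 s baseline, compound addition with 180 s read, EC80 dopamine addition with a further 180 s read.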
D2 ag-2: HTS Assay for Allosteric Agonists of the Human D2 Dopamine Receptor: Primary Screen for Agonists | 340,000 tested, 0.53% active | HEK293 T-REx D2 cells, calcium flux agonist mode | D(2) dopamine receptor (Homo sapiens), P14416 | activation, % at 2 µM;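 active means activation over 3 SD above normal in the single-dose calcium agonist read, cut at about 30% in these data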
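Tetracycline-induced HEK293 T-REx cells with force-coupled D2 receptor, plated overnight at 30 C, loaded with no-wash calcium dye. After a 10 s baseline, compound was pin-added and calcium flux read kinetically for 180 s; calcium rises flagged agonists.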
D3 ag: qHTS of D3 Dopamine Receptor Agonist: D3 Dopamine Receptor B-arrestin Agonist Confirmatory Assay; shares compounds with D2 ag-2; DiscoveRx D3 beta-arrestin cells, luminescence, 90 min; Potency, µM (doses to about 76.9 µM), hits mostly activators; 2,300 tested, 4% active; further: nearly all actives have a fitted effect of over 70% in size
Target sequence (P35462 whole entry, looked up): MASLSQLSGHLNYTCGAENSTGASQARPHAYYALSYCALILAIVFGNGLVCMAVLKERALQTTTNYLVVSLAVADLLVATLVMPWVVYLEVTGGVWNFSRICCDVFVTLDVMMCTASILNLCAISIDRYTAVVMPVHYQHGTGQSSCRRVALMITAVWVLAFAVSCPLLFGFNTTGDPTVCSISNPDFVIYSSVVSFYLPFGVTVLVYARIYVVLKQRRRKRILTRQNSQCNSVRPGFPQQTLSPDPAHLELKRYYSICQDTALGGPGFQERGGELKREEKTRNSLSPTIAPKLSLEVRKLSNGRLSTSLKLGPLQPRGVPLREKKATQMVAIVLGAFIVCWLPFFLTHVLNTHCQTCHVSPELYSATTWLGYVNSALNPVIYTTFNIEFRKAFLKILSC
D2 ag-3: qHTS of D3 Dopamine Receptor Agonist: D2 Dopamine Receptor B-arrestin Agonist Counterscreen. AID 720507, 2013. shares compounds with D2 ag-2. Potency, µM (highest dose often 76.9 µM), hits mostly activators. DiscoveRx PathHunter D2 beta-arrestin, luminescence, 90 min; response scale: percent relative to full dopamine signal. 2,300 tested, 5.9% active; further: nearly all actives have a fitted effect of over 70% in size
Hits are given with their value. Unless noted, the call rests on the fitted dose curve; in most records, active means well fitted activation curve with a large enough effect; inconclusive means small, poorly fitted or top-dose-only effect; inactive means flat fitted curve, though single readings scatter.

`O=C(NCc1ccccc1)c1onc(CSc2ccc(Cl)cc2)c1C(=O)NCC1CC1` gave D2 PAM-1 inactive, D2 ag-1 inactive, D2 PAM-2 inactive, D2 antag inactive and D2 ag-2 inactive.
For Cc1ccc(CNC(=O)CCC(=O)N2CC3CCCN3c3ccccc32)cc1 (stereo unspecified) the results were D2 PAM-1 inactive and D2 ag-2 inactive.
Screening COc1ccccc1N1CCN(C(=O)Cn2ncc3c(=O)oc4ccccc4c32)CC1 returned D2 PAM-1 inactive and D2 ag-2 inactive.
Screening COc1ccccc1NS(=O)(=O)c1ccc(NC(=O)c2nc3nc(C)cc(C(F)F)n3n2)cc1 returned D2 PAM-1 inactive, D2 ag-1 inactive, D2 PAM-2 inactive, D2 antag 39, D2 ag-2 inactive, D3 ag inactive and D2 ag-3 inactive.
Screening CC(=O)N/C(=C/C(C)C)c1ccccc1 returned D2 PAM-1 inactive, D2 ag-1 inactive, D2 PAM-2 inactive, D2 antag inactive, D2 ag-2 inactive, D3 ag inactive and D2 ag-3 inactive.
For COc1cccc(C2CC(c3ccccc3Cl)n3nc(N)nc3N2)c1 (stereo unspecified) the results were D2 PAM-1 inactive, D2 ag-1 inactive, D2 PAM-2 inactive, D2 antag inactive, D2 ag-2 71, D3 ag inactive and D2 ag-3 inactive.
O=C1c2ccccc2C(Nc2ccc(S(=O)(=O)N3CCCCCC3)cc2)N1c1ccccn1 (stereo unspecified) was read as D2 PAM-1 inactive, D2 ag-1 inactive, D2 PAM-2 inactive, D2 antag inactive and D2 ag-2 inactive.
Clc1ccc2oc(-c3ccccn3)nc2c1 was read as D2 PAM-1 inactive, D2 ag-1 inactive, D2 PAM-2 inactive, D2 antag inactive and D2 ag-2 inactive.
`Cc1cc(N2CCN(C)CC2)nc2ccc(NC(=O)Nc3ccccc3Cl)cc12` gave D2 PAM-1 inactive and D2 ag-2 inactive.
For COc1ccc(/[N+]([O-])=C/c2ccco2)cc1 the results were D2 PAM-1 inactive, D2 ag-1 inactive, D2 PAM-2 inactive, D2 antag inactive, D2 ag-2 inactive, D3 ag inactive and D2 ag-3 inactive.
`COC(=O)c1ccc(NC(=O)c2nn(C)c3c2CS(=O)(=O)c2ccccc2-3)cc1` gave D2 PAM-1 inactive and D2 ag-2 inactive.
Screening CN1CCc2c(n(CC(O)CN(CCO)CCO)c3ccccc23)C1=O (stereo unspecified) returned D2 PAM-1 inactive, D2 ag-1 inactive, D2 PAM-2 inactive, D2 antag inactive and D2 ag-2 inactive.
Screening COc1ccc2nc3oc(C(=O)N4CCN(c5cc(C)ccc5C)CC4)cc3cc2c1 returned D2 PAM-1 inactive and D2 ag-2 inactive.
`CC(C)c1nn2c(=O)cc(COC(=O)c3ccc(NC(=O)COc4ccccc4)cc3)nc2s1` gave D2 PAM-1 inactive.
`COc1ccc(CNCc2c(C(=O)O)c(C)n(Cc3ccccc3C)c2C)cc1OC` gave D2 PAM-1 inactive.
Screening Cn1nnnc1Sc1ncnc2scc(-c3ccc(F)cc3)c12 returned D2 ag-1 inactive, D2 PAM-2 inactive, D3 ag inactive and D2 ag-3 inactive.
CC(C)c1nnc(NC(=O)c2cc3cc(Br)ccc3oc2=O)s1 was read as D2 PAM-1 inactive, D2 ag-1 inactive, D2 PAM-2 inactive, D2 antag inactive, D2 ag-2 inactive, D3 ag inactive and D2 ag-3 inactive.
CC[n+]1c(-c2ccccc2)csc1Nc1c(C)n(C)n(-c2ccccc2)c1=O was read as D2 PAM-1 inactive, D2 ag-1 inactive, D2 PAM-2 inactive, D2 antag inactive, D2 ag-2 50, D3 ag inactive and D2 ag-3 inactive.
Cc1ccc(C)c(Cn2c3ccccc3c3cnn(CC(=O)NC4CCC(C)CC4)c(=O)c32)c1 (stereo unspecified) was read as D2 PAM-1 inactive and D2 ag-2 inactive.
`CC(=O)c1ccc(S(=O)(=O)N2CCCC(N(C)CCc3ccccn3)C2)cc1` (stereo unspecified) gave D2 PAM-1 inactive, D2 ag-1 inactive, D2 PAM-2 inactive, D2 antag inactive, D2 ag-2 55, D3 ag inactive and D2 ag-3 inactive.
For CCN(CC)CC(C)CNC(=O)c1cc(-c2ccc(Br)s2)nc2ccccc12 (stereo unspecified) the results were D2 PAM-1 inactive and D2 ag-2 inactive.
COc1ccc(CC(=O)OCC(=O)Nc2ccc3[nH]c(=O)[nH]c3c2)cc1 was read as D2 PAM-1 inactive, D2 ag-1 inactive, D2 PAM-2 inconclusive, D2 antag inactive and D2 ag-2 inactive.
Screening O=C(COC(=O)c1ccc([N+](=O)[O-])cc1Cl)NCc1ccco1 returned D2 PAM-1 inactive, D2 ag-1 inactive, D2 PAM-2 inactive, D2 antag inactive and D2 ag-2 inactive.
For COc1ccc2c(c1)cc1c(=O)n(CC(=O)NC3CCCCC3)nc(C)n12 the results were D2 PAM-1 inactive and D2 ag-2 inactive.
For O=C(COc1ccccc1)NCC(c1ccco1)N1CCN(c2ccccc2)CC1 (stereo unspecified) the results were D2 PAM-1 inactive, D2 ag-1 inactive, D2 PAM-2 inactive, D2 antag inactive, D2 ag-2 inactive, D3 ag inactive and D2 ag-3 inactive.
Cc1ccc(SCC(=O)Nc2cccc(C(=O)NC(C)(C)C)c2)cc1 was read as D2 PAM-1 inactive, D2 ag-1 inactive, D2 PAM-2 inactive, D2 antag inactive and D2 ag-2 inactive.
CCOC(=O)Cc1csc(NC(=O)CN2CCOCC2)n1 was read as D2 PAM-1 inactive, D2 ag-1 inactive, D2 PAM-2 inactive, D2 antag inactive, D2 ag-2 inactive, D3 ag inactive and D2 ag-3 inactive.
